Data as given in PubChem BioAssay (Tox21).
“And” between values parts separate entries of the source, which are not always exact repeats. Equal entries are not always repeated. Records with an inconclusive call do not appear. A call without a number means that no potency is given here. Some structures have more than one record in an assay (separate samples or runs), and their calls can disagree. The source made the active and inactive calls. Calls follow the shape of the dose curve; as a rule, active = well fitted cell-killing curve with a large enough effect in the repeat runs; inconclusive = weak or mixed curves, or effect the other way; inactive = flat fitted curve, though single readings scatter.

Assay: qHTS RealTime-Glo MT Cell Viability Assay in HEK293 cells - 24 hour (AID 1224886); as to activity change, negative = cytotoxicity: top concentration of the series differs between compounds
Settings: RealTime-Glo luminescence; series mostly up to 76.8 µM; activity change, negative = cytotoxicity: at the top concentration
Summary of the method: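 Quantitative high-throughput screen of the Tox21 10K library in HEK293: cells and RealTime-Glo reagents plated together, compound added at 5 h, luminescence monitored through 40 h at 37 C.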
Also: nearly all actives have a fitted effect of over 50% in size.
Potency is read from the fitted curve at half-maximal effect.

Structure (SMILES) | Potency | activity change, negative = cytotoxicity
S=c1[nH]c2ccccc2[nH]1 | inactive | –
CCCCC(C#N)(Cn1cncn1)c1ccc(Cl)cc1 (stereo not given) | – | -24.9% (inactive)
O=P(OCCCl)(OCCCl)OCCCl | inactive | –
COc1ccc(O)c(C(C)(C)C)c1 | inactive | –
CC(C)Nc1nc(Cl)nc(NC(C)C)n1 | inactive | –
COP(=S)(OC)Oc1ccc(Sc2ccc(OP(=S)(OC)OC)cc2)cc1 | – | 4% [at 35.3 µM] (inactive)
Brc1ccc(Br)cc1 | inactive | –
OC(c1ccc(Cl)cc1)(c1cncnc1)c1ccccc1Cl (stereo not given) | 7.04 µM (active) | –
ClCc1ccccn1 | inactive | –
C[C@]12CCC(=O)C=C1CC[C@@H]1[C@@H]2CC[C@@]2(C)[C@H]1CC[C@]2(C)O | 19.7 µM (active) | –
CC(C)(c1ccc(OCC2CO2)cc1)c1ccc(OCC2CO2)cc1 (stereo not given) | inactive | –
CCOP(=O)(O)OCC (tested in a mixture with another compound) | inactive and 8.64 µM (active) | –
CSc1nc(NC(C)C)nc(NC(C)C)n1 | – | -21.2% (inactive)
CC1(C)C(C(=O)OC(C#N)c2cccc(Oc3ccccc3)c2)C1(C)C (stereo not given) | – | -25.7% (inactive)
CCCCOCC1CO1 (stereo not given) | inactive | –
CNC(=O)Oc1cccc2c1OC(C)(C)C2 | inactive | –
CNC(=S)S | inactive | –
Cc1ccc(N=CN(C)C=Nc2ccc(C)cc2C)c(C)c1 | 39.1 µM (active) and 38.9 µM (active) and inactive | –

Structure (SMILES) | Potency | activity change, negative = cytotoxicity
CC(C)=CC1C(C(=O)OCc2cccc(Oc3ccccc3)c2)C1(C)C (stereo not given) | inactive | –
O=C1C(Cl)=C(Cl)C(=O)c2ccccc21 | 6.19 µM (active) and 9.77 µM (active) | –
CCOP(=S)(OCC)SCSC(C)(C)C | inactive | –
OCCOCCO | inactive | –
COc1ccc(C=O)cc1OC | inactive | –
CCCCSP(=O)(SCCCC)SCCCC | inactive | –
C=CC(Cl)CCl (stereo not given) | inactive | –
CC(C)(C#N)N=NC(C)(C)C#N | inactive | –
CCCCOCCOC(C)=O | inactive | –
O=[N+]([O-])c1ccc(Nc2ccccc2)cc1 | 44 µM (active) and 21.9 µM (active) | –
C=C(C)C#N | inactive and 13.8 µM (active) | –
N#CCCCCC#N | inactive | –
CS(=O)(=O)NC(=O)c1cc(Oc2ccc(C(F)(F)F)cc2Cl)ccc1[N+](=O)[O-] | inactive | –
CCC[CH2][Sn]([Cl])([CH2]CCC)[CH2]CCC | 347 nM (active) and 549 nM (active) | –
CCOP(=S)(OCC)OP(=S)(OCC)OCC | inactive | –
O=S(=O)(O)C(F)(F)C(F)(F)C(F)(F)C(F)(F)C(F)(F)C(F)(F)C(F)(F)C(F)(F)F | inactive | –
N#CC(c1ccccc1)c1ccccc1 | – | -9.21% (inactive)

Assay: qHTS RealTime-Glo MT Cell Viability Assay in HEK293 cells - 8 hour (AID 1224887); as to activity change, negative = cytotoxicity: top concentration of the series differs between compounds
Settings: RealTime-Glo luminescence; series mostly up to 76.8 µM; activity change, negative = cytotoxicity: at the top concentration
Summary of the method: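 Luminescence readout at each listed time point; HEK293, 600 cells/well, RealTime-Glo MT reagent added with cells; compounds pinned (23 nL in DMSO) after 5 h at 37 C; continuous culture at 37 C.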

Structure (SMILES) | Potency | activity change, negative = cytotoxicity
S=c1[nH]c2ccccc2[nH]1 | inactive | –
CCCCC(C#N)(Cn1cncn1)c1ccc(Cl)cc1 (stereo not given) | inactive | –
O=P(OCCCl)(OCCCl)OCCCl | inactive | –
COc1ccc(O)c(C(C)(C)C)c1 | inactive | –
CC(C)Nc1nc(Cl)nc(NC(C)C)n1 | inactive | –
COP(=S)(OC)Oc1ccc(Sc2ccc(OP(=S)(OC)OC)cc2)cc1 | – | -0.455% [at 35.3 µM] (inactive)
Brc1ccc(Br)cc1 | inactive | –
OC(c1ccc(Cl)cc1)(c1cncnc1)c1ccccc1Cl (stereo not given) | 22.3 µM (active) | –
ClCc1ccccn1 | inactive | –
C[C@]12CCC(=O)C=C1CC[C@@H]1[C@@H]2CC[C@@]2(C)[C@H]1CC[C@]2(C)O | – | -15.3% [at 35.3 µM] (inactive)
CC(C)(c1ccc(OCC2CO2)cc1)c1ccc(OCC2CO2)cc1 (stereo not given) | inactive | –
CCOP(=O)(O)OCC (tested in a mixture with another compound) | inactive and 54.5 µM (active) | –
CSc1nc(NC(C)C)nc(NC(C)C)n1 | inactive | –
CC1(C)C(C(=O)OC(C#N)c2cccc(Oc3ccccc3)c2)C1(C)C (stereo not given) | inactive | –
CCCCOCC1CO1 (stereo not given) | inactive | –
CNC(=O)Oc1cccc2c1OC(C)(C)C2 | inactive | –
CNC(=S)S | inactive | –
Cc1ccc(N=CN(C)C=Nc2ccc(C)cc2C)c(C)c1 | – | -4.68% [at 35.3 µM] (inactive)

Structure (SMILES) | Potency | activity change, negative = cytotoxicity
CC(C)=CC1C(C(=O)OCc2cccc(Oc3ccccc3)c2)C1(C)C (stereo not given) | inactive | –
O=C1C(Cl)=C(Cl)C(=O)c2ccccc21 | 6.19 µM (active) and 7.76 µM (active) | –
CCOP(=S)(OCC)SCSC(C)(C)C | inactive | –
OCCOCCO | inactive | –
COc1ccc(C=O)cc1OC | inactive | –
CCCCSP(=O)(SCCCC)SCCCC | inactive | –
Cn1c(-c2ccccc2)cc(-c2ccccc2)[n+]1C | – | -25.8% (inactive)
C=CC(Cl)CCl (stereo not given) | inactive | –
CC(C)(C#N)N=NC(C)(C)C#N | inactive | –
CCCCOCCOC(C)=O | inactive | –
C=C(C)C#N | – | 1.65% (inactive)
N#CCCCCC#N | inactive | –
CS(=O)(=O)NC(=O)c1cc(Oc2ccc(C(F)(F)F)cc2Cl)ccc1[N+](=O)[O-] | inactive | –
CCC[CH2][Sn]([Cl])([CH2]CCC)[CH2]CCC | 618 nM (active) and 1.23 µM (active) | –
CCOP(=S)(OCC)OP(=S)(OCC)OCC | inactive | –
O=S(=O)(O)C(F)(F)C(F)(F)C(F)(F)C(F)(F)C(F)(F)C(F)(F)C(F)(F)C(F)(F)F | inactive | –
N#CC(c1ccccc1)c1ccccc1 | inactive | –
